In the library only some 1.8% were active in any assay of this set; here they are far more common.
LYPLA1 counter – LYPLA1 (human) inhibition in PME1 counter-screen; recombinant LYPLA1, FP-Rh probe fluorescence polarization; inhibition, % at 5.9 µM; 320,000 compounds, 0.16% hits; AID 2174;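 active = inhibition above the mean of all tested compounds plus 3 SD, set per campaign, cut at about 14% in these data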;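 note: inhibitors block serine hydrolase probe labeling of LYPLA1 so polarization falls; 0% = enzyme with DMSO and 100% = wells lacking LYPLA1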
Target sequence (O75608 whole entry, looked up): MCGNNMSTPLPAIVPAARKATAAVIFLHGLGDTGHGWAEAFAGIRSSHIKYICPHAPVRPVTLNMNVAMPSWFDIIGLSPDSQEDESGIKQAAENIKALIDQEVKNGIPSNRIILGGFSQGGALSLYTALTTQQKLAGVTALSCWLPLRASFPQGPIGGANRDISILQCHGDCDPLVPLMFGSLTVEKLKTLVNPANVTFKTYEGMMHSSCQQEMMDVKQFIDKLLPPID
PME-1 inh – blocks human protein phosphatase methylesterase 1. recombinant PME-1, FP-Rh probe fluorescence polarization. 320,000 compounds, 0.53% hits. Q9Y570. inhibition, % at 5.9 µM;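 active = inhibition above the campaign mean of all compounds plus 3 SD, cut at about 26% in these data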;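 note: competitive labeling of PME-1 active site by serine hydrolase directed probe; 0% = PME-1 with DMSO and 100% = wells lacking PME-1 enzyme; inhibitors block probe labeling so polarization falls and inhibition rises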
Fam108B inh – blocks mouse Fam108B hydrolase in RBBP9 counter-screen; recombinant Fam108B, FP-Rh probe fluorescence polarization; inhibition, % at 9.51 µM; 300,000 compounds, 0.33% hits;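 active = inhibition above the screen mean inhibition plus 3 SD, computed separately per campaign, cut at about 18% in these data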;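 note: inhibitors lower polarization as less probe binds the enzyme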
PAD4 inh – blocks human protein arginine deiminase 4; recombinant PAD4, RCA probe fluorescence polarization; inhibition, % at 6.36 µM; 330,000 compounds, 0.41% hits; AID 485272;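 active = percent inhibition above a cutoff equal to the mean of all tested compounds plus 3 SD, cut at about 15% in these data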;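 note: 0% = PAD4 with RCA probe and DMSO and 100% = probe without PAD4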
GSTO1 counter – blocks human GSTO1 in RBBP9 counter-screen; recombinant GSTO1, activity-based probe fluorescence polarization; P78417; AID 1974; inhibition, % at 5.96 µM; 300,000 compounds, 1.1% hits;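 active = inhibition above the campaign mean inhibition plus 3 SD, cut at about 35% in these data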;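 note: 0% = GSTO1-1 with DMSO and 100% = wells lacking GSTO1-1 enzyme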
Target sequence (P78417 whole entry, looked up): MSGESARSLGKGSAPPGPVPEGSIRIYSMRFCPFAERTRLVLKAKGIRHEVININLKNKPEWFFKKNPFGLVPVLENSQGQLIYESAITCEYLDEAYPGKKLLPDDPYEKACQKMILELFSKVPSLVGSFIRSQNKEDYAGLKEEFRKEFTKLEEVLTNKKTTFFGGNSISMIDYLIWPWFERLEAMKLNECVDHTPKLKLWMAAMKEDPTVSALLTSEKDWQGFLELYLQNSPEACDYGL
LYPLA2 inh – LYPLA2 (human) inhibition in PME1 counter-screen | O95372 | recombinant LYPLA2, FP-Rh probe fluorescence polarization | inhibition, % at 5.9 µM | 320,000 compounds, 0.38% hits;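 active = inhibition above the screen-wide mean plus 3 SD, limit set per campaign, cut at about 26% in these data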;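 note: 0% = LYPLA2 with DMSO and 100% = wells lacking LYPLA2 enzyme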
Target sequence (O95372 whole entry, looked up): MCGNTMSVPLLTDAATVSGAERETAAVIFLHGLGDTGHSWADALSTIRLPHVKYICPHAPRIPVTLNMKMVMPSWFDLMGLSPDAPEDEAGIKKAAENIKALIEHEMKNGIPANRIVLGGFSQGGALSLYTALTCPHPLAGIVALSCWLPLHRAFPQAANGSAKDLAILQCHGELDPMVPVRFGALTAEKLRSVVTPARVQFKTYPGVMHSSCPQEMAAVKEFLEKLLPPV
LYPLA1 confirm – counter-screen for PME1 inhibitors: confirmation of human LYPLA1 inhibitors | shares compounds with LYPLA1 counter | recombinant LYPLA1, FP-Rh probe fluorescence polarization | inhibition, % at 5.9 µM | 480 compounds, 69% hits | AID 2233;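 active = mean inhibition across replicates above the hit cutoff set in the primary screen, cut at about 15% in these data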;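 note: loss of FP-Rh probe labeling of LYPLA1 seen as lower polarization; 0% = LYPLA1 with DMSO and 100% = wells lacking LYPLA1 enzyme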
LYPLA2 confirm – counter-screen for PME1 inhibitors: confirmation of human LYPLA2 inhibitors. shares compounds with LYPLA2 inh. recombinant LYPLA2, FP-Rh probe fluorescence polarization. inhibition, % at 5.9 µM. 1,100 compounds, 72% hits. AID 2232;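 active = mean inhibition across replicates above the hit cutoff set in the primary screen, cut at about 26% in these data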;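 note: blocked labeling of the enzyme by serine hydrolase FP-Rh probe lowers polarization; 0% = enzyme with DMSO and 100% = wells lacking LYPLA2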
PAD4 FP conf – confirmation of human PAD4 inhibitors | shares compounds with PAD4 inh | recombinant PAD4, RCA probe fluorescence polarization | inhibition, % at 6.36 µM | 1,200 compounds, 28% hits;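 active = mean inhibition across replicates above the hit cutoff set by the earlier primary screen, cut at about 15% in these data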;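 note: inhibitors block active-site labeling by the probe so polarization falls; 0% = PAD4 with probe and DMSO and 100% = probe without PAD4 enzyme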
Active calls of the source: *; · = no result given; + = active, no number.

SMILES | LYPLA1 counter | PME-1 inh | Fam108B inh | PAD4 inh | GSTO1 counter | LYPLA2 inh | LYPLA1 confirm | LYPLA2 confirm | PAD4 FP conf
COc1ccc(C(c2c(C)n(C)n(-c3ccccc3)c2=O)c2c(C)n(C)n(-c3ccccc3)c2=O)cc1OC | -2.0 | 2.0 | 1.8 | -4.6 | -7.0 | -2.5 | · | · | ·
Cc1ccc(OCc2cc(C(=O)N3CCC(Oc4cccnc4)CC3)no2)cc1C | 38.3* | 0.5 | -3.4 | -1.7 | 5.3 | 47.9* | 37.7* | 38.3* | ·
CCN(CC)CCCNC(=O)c1sc2ncn(CC(=O)Nc3ccc(C)c(Cl)c3)c(=O)c2c1C | -2.5 | -5.9 | -4.5 | -0.6 | -3.5 | 38.4* | · | 40.4* | ·
COc1ccc(N/C=C2\CCc3ccccc3C2=O)cc1 | 1.5 | 21.2 | 3.0 | 5.5 | 25.4 | 2.9 | · | · | ·
COc1ccc(CCNC(=O)CCCOc2ccc(C)cc2)cc1OC | 0.7 | -3.5 | -2.1 | 3.0 | -3.1 | 3.1 | · | · | ·
O=C(/C=C/c1ccccc1Cl)OCC(=O)N1CCCC1 | · | · | · | -4.2 | · | · | · | · | ·
NC(=S)N/N=C/c1ncc(C(F)(F)F)cc1Cl | 2.4 | 3.0 | 3.7 | 5.7 | 6.5 | -4.9 | · | · | ·
Cc1[nH]c2ccccc2c1C(=O)CN1CCN(C/C=C/c2ccccc2)CC1 | 31.4* | 0.2 | 2.0 | -4.3 | 0.7 | 55.8* | 30.6* | 53.7* | ·
C/C(=C\C(=O)c1ccc(Cl)cc1Cl)N(C)C | -1.6 | 5.0 | 2.3 | -1.6 | -10.0 | -4.0 | · | · | ·
COc1ccc(C(=O)NCc2nnc(SCC(=O)N3CCOCC3)o2)cc1OC | 2.9 | 2.3 | 4.2 | 4.1 | 5.1 | 5.3 | · | · | ·
COc1ccc(N)c2c1C(=O)c1ccccc1C2=O | 20.2* | 18.0 | 12.3 | 32.9* | 14.2 | 14.7 | 14.2* | · | 10.2
COc1ccc(-n2nc(C(=O)NCC(=O)N3CCN(Cc4ccccc4)CC3)c3ccccc3c2=O)cc1 | 42.5* | -5.0 | 3.4 | -3.0 | 0.9 | 68.7* | 46.7* | 66.8* | ·
COC(=O)c1ccccc1-c1c2ccc(=N)cc-2oc2cc(N)ccc12 | 169.8* | 150.1* | · | + | · | 191.5* | 129.6* | 154.6* | 144.9*
O=C(Nc1oc2ccccc2c(=O)c1-c1ccc(Cl)cc1)c1ccco1 | -1.3 | 6.9 | -0.1 | -6.5 | -17.7 | -2.6 | · | · | ·
O=C(CCN1CCN(c2ccc([N+](=O)[O-])cc2)CC1)c1ccc(Cl)cc1 | 37.1* | -1.4 | -0.2 | -2.6 | -11.7 | 72.5* | 47.3* | 78.9* | ·
C=CCSc1nnc(CCCCCN2C(=O)c3cccc4cccc(c34)C2=O)o1 | 26.7* | -1.8 | -0.8 | -1.9 | 1.4 | 9.6 | 38.5* | · | ·
CCN1/C(=C/C=C/c2oc3ccc(-c4ccccc4)cc3[n+]2CC)Oc2ccc(-c3ccccc3)cc21 | 58.4* | 72.1* | -10.9 | 62.8* | -67.8 | 64.1* | -47.4 | -176.4 | 45.0*
Cc1onc(-c2ccccc2Cl)c1C(=O)NCc1ccc2c(c1)cc(C)n2C | 16.0* | 23.1 | 8.2 | 38.1* | 12.8 | 21.9 | 13.2 | · | 11.2
COc1cccc(C(=O)Nc2ccc(C(F)(F)F)n(C)c2=O)c1 | -4.0 | 0.9 | -0.2 | -5.6 | -6.0 | -4.4 | · | · | ·
Nc1nc(NCc2ccco2)nc(N2CCN(Cc3ccccc3)CC2)c1[N+](=O)[O-] | 28.6* | 5.2 | 0.4 | 9.7 | -10.9 | 47.5* | 41.8* | 47.8* | ·
O=C(NCCc1ccccc1)C1COc2ccccc2O1 (stereo unspecified) | -2.9 | 11.8 | 3.2 | 5.1 | 0.2 | -8.9 | · | · | ·
Cc1cc(O)ccc1N/C=C1\CCCC1=O | 19.5* | 24.3 | 8.3 | 41.5* | 28.9 | 14.6 | 3.1 | · | 0.4
CCCc1nn(C)c2c1C(c1cccnc1)C(C#N)=C(N)O2 (stereo unspecified) | 2.2 | 1.6 | 2.6 | -6.5 | -3.3 | 28.6* | · | -0.6 | ·
COc1ccc(OC)c2c1C(=O)c1ccccc1C2=O | 22.0* | 27.7* | 15.6 | 41.3* | 9.9 | 22.2 | 4.2 | · | 37.7*
Cc1n[nH]c(C)c1N1C(=O)c2cccc3c(N4CCCCCC4)ccc(c23)C1=O | 19.5* | 17.0 | 8.3 | 38.2* | 13.2 | 21.8 | 18.8* | · | 26.7*
SMILES | LYPLA1 counter | PME-1 inh | Fam108B inh | PAD4 inh | GSTO1 counter | LYPLA2 inh | LYPLA1 confirm | LYPLA2 confirm | PAD4 FP conf
CC(=O)Nc1ccc(NS(=O)(=O)c2cn(C)c(=O)n(C)c2=O)cc1 | -1.9 | -1.0 | -2.4 | 0.8 | -1.4 | -2.2 | · | · | ·
O=C(COC(=O)c1cc([N+](=O)[O-])ccc1NCCO)c1ccc(Cl)cc1 | -1.3 | 3.4 | -7.2 | -4.2 | 9.2 | 8.0 | · | · | ·
CC(=O)Nc1ccc(N/C=C2/CCCC2=O)cc1 | 0.6 | 9.4 | 1.4 | 4.2 | 8.5 | 5.7 | · | · | ·
Cc1ccc(NC(=O)c2sc(Cl)nc2C)c(C)c1 | -1.5 | 0.2 | 2.7 | -1.4 | 3.7 | -3.8 | · | · | ·
O=C(CCCCl)Nc1c2c(nn1-c1ccccc1)CSC2 | 2.9 | -1.4 | -1.0 | 2.6 | 4.6 | 3.7 | · | · | ·
COc1cc(CN(C(=S)NCC(=O)NC2CCCC2)C2CCCC2)cc(OC)c1OC | -0.4 | -1.8 | 6.2 | 2.3 | 0.4 | -2.3 | · | · | ·
O=[N+]([O-])c1ccc(OCCOCCOc2ccc([N+](=O)[O-])cc2)cc1 | -2.7 | -1.0 | -0.9 | -0.6 | 3.7 | -1.9 | · | · | ·
O=C(NCCNC(=O)c1cc(OCC(F)(F)F)ccc1OCC(F)(F)F)Nc1cccc(C(F)(F)F)c1 | 33.1* | -5.4 | 2.5 | 4.2 | -5.1 | 60.6* | 43.8* | 49.6* | ·
O=C(Nc1nc2c(Br)cc(Br)cc2c(=O)s1)C1CCC1 | 2.3 | -5.6 | 1.4 | 9.6 | 0.9 | -1.9 | · | · | ·
CCNc1c(NS(=O)(=O)c2ccc(OC)cc2)c(=O)oc2ccccc12 | 0.6 | -2.2 | -4.0 | -0.2 | -1.1 | -5.2 | · | · | ·
Cc1ccc(C2CC(=O)Oc3cc(O)ccc32)cc1 (stereo unspecified) | 22.1* | 22.6 | 14.9 | 59.8* | 27.3 | 22.6 | 18.5* | · | 63.1*
CCn1cnc2sc(C(=O)Nc3ccccc3OC)c(C)c2c1=O | 0.8 | 0.4 | -1.7 | -3.3 | 5.0 | -0.1 | · | · | ·
Cc1ccc(NS(=O)(=O)c2cccc(C(=O)N3CCN(c4ncccn4)CC3)c2)cc1 | 24.0* | 30.7* | · | 36.5* | · | 49.5* | -1.3 | 1.6 | 3.0
CCn1c(CSc2nc3ccccc3[nH]2)nc2cc(C(=O)O)ccc21 | 20.4* | 19.2 | 12.5 | 31.6* | 12.2 | 23.6 | 13.7 | · | 34.1*
COc1cc(CNc2ccc(O)cc2)cc(Br)c1OCc1ccccc1F | 18.0* | 41.6* | 9.0 | 27.6* | 85.7* | 17.6 | -0.6 | · | 8.0
